Inconclusive results are not listed. Activity calls are given as the source filed them. Calls follow the shape of the dose curve; as a rule, active = well fitted curve in the direction sought with a large enough effect; inconclusive = small, poorly fitted or top-dose-only effect, or another doubt; inactive = no such curve, though single readings can be large; an effect the other way counts as inactive or inconclusive.

Test [1] in a line: Primary qHTS for inhibitors of nuclear receptor binding SET domain protein 2 (NSD2) in an isogenic RCH-ACV NSD2 p.E1099K mutant (9B) (AID 1645876). The conditions noted are these: RCH-ACV NSD2 E1099K (9B) viability, CellTiter-Glo, 72 h; series mostly up to 44.9 µM. In general terms: Quantitative high-throughput screening tests each substance at several concentrations.
The nature of test [2]: Primary qHTS for inhibitors of nuclear receptor binding SET domain protein 2 (NSD2) in an RCH-ACV wild type WT cells (2C) (AID 1645877). The conditions noted are these: RCH-ACV (leukaemia line) NSD2 WT (2C) viability, CellTiter-Glo, 72 h; series mostly up to 44.9 µM.
Also: nearly all actives have a fitted effect of over 70% in size.
Potency is read from the fitted curve at half-maximal effect.

`CC(C)=CCC[C@](C)(O[C@@H]1O[C@H](CO[C@@H]2OC[C@@H](O)[C@H](O)[C@H]2O)[C@@H](O)[C@H](O)[C@H]1O)[C@H]1CC[C@]2(C)[C@@H]1[C@H](O)C[C@@H]1[C@@]3(C)CC[C@H](O[C@@H]4O[C@H](CO)[C@@H](O)[C@H](O)[C@H]4O)C(C)(C)[C@@H]3CC[C@]12C`: the Potency result in test [1] and in test [2] was “inactive” in each case. Take `COC(=O)N1CCC(n2ncc3c(N4CCOCC4)nc(-c4ccc(NC(=O)NC5CC5)cc4)nc32)CC1`: the Potency in test [1] was 0.0817 µM (active); in test [2] it was 0.115 µM (active).

Take `CC(C)(C)C1CCN(C(=O)n2ncc(C(O)(c3ccccc3)c3ccccc3)n2)CC1`: the Potency was 20.5 µM (active) in test [1] and 11.5 µM (active) in test [2]. Take `CO[C@H]1[C@@H](O)[C@H](O[C@H]2CC[C@@]3(C)C(CCC4C3CC[C@]35COC6(COC(=O)C6)C3CCC45O)C2)O[C@@H](C)[C@@H]1OC1OC(CO)C(OC2OC(CO)C(O)C(O)C2O)C(O)C1O` (stereo partly drawn): the Potency in test [1] and in test [2] was 3.88 µM (active) in each case. Regarding `COC(=O)N1CC2(CC2)C[C@H](C(=O)NO)[C@H]1C(=O)N1CCN(c2ccccc2)CC1`, the Potency result in test [1] and in test [2] was “inactive” each time.

On to `COC(=O)CC[C@@H](C)C1CCC2C3CCC4C[C@H](OC(C)=O)CCC4(C)C3C[C@H](O)C21C` (stereo partly drawn), for which the Potency result in test [1] and in test [2] was “inactive” each time. Regarding `CN[C@@H]1[C@H](O[C@H]2[C@H](O[C@@H]3[C@@H](O)[C@H](O)[C@@H](N=C(N)N)[C@H](O)[C@H]3N=C(N)N)O[C@@H](C)[C@]2(O)CO)O[C@@H](CO)[C@H](O)[C@H]1O`, the Potency result in test [1] and in test [2] was “inactive” each time. As to `COc1ccc(-c2ccccc2)cc1NS(=O)(=O)c1cc(Cl)cc(Cl)c1O`, the Potency result in test [1] and in test [2] was “inactive” each time. In the case of `CCOc1cn(-c2ccc(F)cc2C)nc1C(=O)Nc1ccc(Oc2ccnc3cc(OC)c(OC)cc23)c(F)c1`, the Potency in test [1] and in test [2] was 4.09 µM (active) each time. Consider `Nc1ncnc2c1nc(Cl)n2C1OC2COP(=O)(O)OC2C1O` (stereo not drawn), for which the results for the Potency in test [1] and in test [2] were 2.05 µM (active) and 2.9 µM (active), respectively. For `COc1cc([C@H]2O[C@H](c3cc(OC)c4c(c3)OCO4)[C@H](C)[C@H]2C)cc(OC)c1OC` the same measures were 3.55 µM (active) and 3.55 µM (active). For the compound `COC(=O)Nc1cc(Nc2cc(NC3CC3)c3ncc(C#N)n3n2)c(Cl)c(N2CCN(C)CC2)c1`, the Potency was 0.742 µM (active) in test [1] and 0.372 µM (active) in test [2]. `CCN(Cc1cc(Nc2nc(C)cn3c(-c4cn[nH]c4)cnc23)sn1)C(C)(C)CO`: the Potency in test [1] is 0.0092 µM (active); in test [2], 0.0082 µM (active). For `C=CC(=O)N1CCCN(c2cc(NCCC(=O)O)nc(-c3ccccn3)n2)CC1` the same measures were “inactive” and “inactive”. For `C=C1C(=O)O[C@@H]2C[C@@]3(C)C[C@@H](O)C[C@H](C)C3=C[C@H]12` the same measures were 7.28 µM (active) and 5.15 µM (active). The matching figures for `C=C1C(=O)O[C@@H]2C[C@H](C)C3=CC(=O)[C@H](O)[C@@]3(C)C[C@H]12`: 25.8 µM (active) and 18.3 µM (active). As to `CCn1c(-c2nonc2N)nc2c(C#CC(C)(C)O)ncc(OCC3CCCNC3)c21` (stereo not drawn), the Potency in test [1] is 1.03 µM (active); in test [2], 1.45 µM (active). Turning to `Cc1cc(C(=O)Nc2cc(Oc3ccc4nc(NC(=O)C5CC5)cn4n3)ccc2C)n(C)n1`, the Potency is 13.2 µM (active) in test [1] and 9.34 µM (active) in test [2]. In the case of `CC(=O)CC(=O)Nc1ccc(Cl)c(C(F)(F)F)c1`, the Potency is 20.5 µM (active) in test [1] and 10.3 µM (active) in test [2]. The matching figures for `CCN1CCN(Cc2ccc(NC(=O)c3ccc(C)c(Oc4ncnc5[nH]c(C)cc45)c3)cc2C(F)(F)F)CC1`: 2.05 µM (active) and 2.3 µM (active). For the compound `C=C1C(=O)O[C@@H]2/C=C(\CO)CC/C=C(\CO)[C@H](OC(C)=O)C(OC(=O)C(C)CC)C12` (stereo partly drawn), in test [2], the Potency is 5.02 µM (active). `C=C1C(=O)OC2/C=C(\CO)CC/C=C(\C=O)C(OC)C(OC(=O)C(C)CC)C12` (stereo not drawn): the values for the Potency in test [1] and in test [2] were 7.96 µM (active) and 5.02 µM (active), respectively. Regarding `O=c1[nH]cnc2c([C@@H]3N[C@H](CO)[C@@H](O)[C@H]3O)c[nH]c12`, the Potency entry in test [1] and in test [2] was “inactive” in each case.

As for `COc1cccc(-c2cc(F)ccc2C2Cc3nc(N)nc(C)c3C(=O)N2)n1` (stereo not drawn), the Potency was 0.0525 µM (active) in test [1] and 0.059 µM (active) in test [2].

As to `CC(O)(C(=O)O)C1CCC2(C)C1CCC1(C)C2CCC2C3(C)CCC(O)C(C)(COC4OC(CO)C(O)C(O)C4O)C3CCC21C` (stereo not drawn), the Potency result in test [1] and in test [2] was “inactive” each time.

Turning to `C[C@@H]1CC[C@@]23CC[C@]4(C)[C@@](C=CC5[C@@]6(C)CC[C@H](O)C(C)(C)C6CC[C@]54C)(OC2=O)C3[C@H]1C` (stereo partly drawn), the Potency result in test [1] and in test [2] was “inactive” throughout. For `C[C@@H]1C[C@H]2O[C@@]3(O[C@@H]2C(C)(C)O)C(O)[C@@]2(C)C4CCC5C(C)(C)[C@@H](O[C@H]6OC[C@H](O)[C@@H](O)[C@@H]6O)CC[C@@]56C[C@@]46CC[C@]2(C)C13` (stereo partly drawn), the Potency entry in test [1] and in test [2] was “inactive” each time.
